The values that follow come from PubChem BioAssay (NCI).

Molecules are shown by their SMILES. This is part of a sample that, as a whole, favours compounds with a hit. Of some 83,000 tested, about 20% had one in any assay.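 Negative percent growth values reflect cell death: -40 means 40% of the cells present at the start died, and -100 means all died.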 Unmarked numbers belong to inactive results. Active and inactive are the calls of the source. The calls were made as follows: active = growth percent below 10; inactive = the rest.

The test deals with CCRF-CEM leukemia. The test is described as follows: NCI-60 one-dose screen, 48 h (100 = growth as untreated, 0 = no growth, -100 = all killed). To be noted: 10 µM unless noted.
As for `O=C(N/N=C/c1c[nH]c2ccccc12)Nc1ccccc1Cl`, the growth is 9.84% (active).

`COc1ccc(CCC2NCCc3c(Br)c4c(c(OC)c32)OCO4)cc1` (stereo not drawn): the growth is 19.6%.

Consider `CN(C)c1nc(NCCNS(=O)(=O)c2ccc(C(=O)/C=C/c3ccc(Cl)cc3)cc2)nc(N2CCOCC2)n1`, for which the growth is 3.45% (active). Next, `COc1ccccc1NC(=O)N/N=C/c1c[nH]c2ccccc12`: 17.4%. Consider `O=C1/C(=C/c2cnc(-c3ccccc3)s2)SC(=S)N1Cc1ccc2c(c1)OCO2`, for which the growth was 87.2%. For `N#CC1=C(c2cccs2)Nc2c(c(-c3ccccc3)nn2-c2ccccc2)C12C(=O)Nc1ccccc12` (stereo not drawn) the value was 6.02% (active); for `COc1ccc2[nH]c(=O)cc(-n3ncc(C(=O)/C=C/c4cc(OC)c(OC)c(OC)c4)c3C)c2c1`, -20.4% (active); for `C[C@H](NC(=O)c1ccc2c(-c3ccc(C(F)(F)F)cc3)cccc2c1)c1ccccn1`, 38.6%. For `Cn1cc(Nc2ncnc(-c3ccc(N4CCCC4)c(C#N)c3)n2)cn1` the value was 72.2%. As to `CCCCCCCCc1cccc(CC(=O)Nc2ccc(C)cc2C(=O)O)c1`, the growth is 26.7% [25 µM]. For `O=C1CCC(N2C(=O)c3cccc(NCCCCCC(=O)N4CCN(c5ccc6nc7c(nc6c5C(F)(F)F)C(=O)c5ncccc5C7=O)CC4)c3C2=O)C(=O)N1` (stereo not drawn) the value was -23.1% (active); for `CN1C(=O)/C(=C\C(=O)c2cc3ccccc3oc2=O)c2ccccc21`, 43.4%; for `Cc1ccc2nc(NC(=O)Nc3cccc(Cl)c3)sc2c1`, 89.6%. Next, `O=C1Nc2ccccc2/C1=C\c1ccc(OCC(=O)c2ccc(Br)cc2)cc1`: 58.2%; `COc1ccc2[nH]cc(-c3cc(N)n4nc(-c5c[nH]c6ccccc56)cc4n3)c2c1`: -20% (active).

Regarding `Cn1cc(-c2cc(N)n3nc(-c4c[nH]c5ccc(Cl)cc45)cc3n2)c2cccnc21`, the growth is -34.8% (active). For `Cc1ccc(-c2cc(C(=O)N=Nc3c(O)[nH]c4ccc(F)cc34)c3ccccc3n2)cc1` the value was 92.4%. For `O=C(NN1C(=O)/C(=C/C=C/c2ccc([N+](=O)[O-])o2)SC1=S)c1ccncc1` the value was -43.9% (active).
